Laboratory results from PubChem BioAssay (EPA / NIEHS).
Records with an inconclusive call do not appear. A structure can be active in one record and inactive in another. Activity calls are given as the source filed them. The calls were made as follows, unless noted: active = hit-call score of the fitted dose curve at least 0.9, where 1 is the maximum; inactive = score below 0.9.

Key:
[1] = BSK_BT_Bcell_Proliferation: Viability Assessment in the BioMAP Diversity Plus: BT Assay for B cell Proliferation (AID 2284227); details: primary human B cells with PBMC
Summary of the method: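 Using a human primary B cell–PBMC co-culture, the assay measures total protein by sulforhodamine B absorbance as a gauge of proliferation after 72 h. Analysis followed the positive fitting direction with DMSO as baseline.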

[2] = read-out: Interleukin 6 (IL6), IL6 (gene 3569); assay: BSK_BT_xIL6: BioMAP Diversity Plus: BT Assay for Interleukin 6 (IL6) Biomarker Activity (AID 2284228); details: primary human B cells with PBMC
Summary of the method: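 Secreted IL-6 in the primary human B cell plus PBMC system, measured by Luminex at 24 h post-chemical, DMSO as baseline. Alamar Blue viability: 75,000 cells/well, chemical 1 h before SEB/TSST-1 (20 ng/mL each), 90 h, then 6 h dye.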

[3] = read-out: Tumor necrosis factor (Homo sapiens) (UniProt P01375); assay: BSK_BT_xTNFa: BioMAP Diversity Plus: BT Assay for Tumor necrosis factor alpha (TNF-alpha) Biomarker Activity (AID 2284230); details: primary human B cells with PBMC
Summary of the method: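 Endpoint derived in the positive direction versus DMSO vehicle. Cells: B cells together with PBMC, exposed 24 h before TNF-alpha in the medium was read on the Luminex xMAP platform.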

[4] = read-out: Vascular cell adhesion molecule 1 (VCAM1), VCAM1 (gene 7412); assay: BSK_MyoF_VCAM1: BioMAP Diversity Plus: MyoF Assay for Vascular cell adhesion molecule 1 (VCAM1) Biomarker Activity (AID 2284231); details: primary human lung fibroblasts
Summary of the method: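 ELISA readout of VCAM-1 on human lung fibroblast cultures 24 hours after dosing, analyzed for signal gain relative to DMSO. Overt cytotoxicity was checked by sulforhodamine B total-protein staining in parallel cultures.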

[5] = read-out: Collagen I, COL1A1 (gene 1277); assay: BSK_MyoF_CollagenI: BioMAP Diversity Plus: MyoF Assay for Collagen I Biomarker Activity (AID 2284238); details: primary human lung fibroblasts
Summary of the method: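 Collagen I levels measured by ELISA on human lung fibroblast cultures 24 h post-dosing, with curve fitting in the positive direction relative to DMSO; SRB staining of parallel wells marked cytotoxicity.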

[6] = read-out: Interleukin 17F (IL17F), IL17F (gene 112744); assay: BSK_BT_xIL17F: BioMAP Diversity Plus: BT Assay for Interleukin 17F (IL17F) Biomarker Activity (AID 2284243); details: primary human B cells with PBMC
Summary of the method: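 Human B cells co-cultured with PBMC; secreted IL-17F quantified by LumineX xMAP 24 hours after chemical dosing. Activity fitted in the positive direction against DMSO negative control as baseline.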

[7] = read-out: Actin alpha 1 (ACTA1), ACTA1 (gene 58); assay: BSK_MyoF_ACTA1: BioMAP Diversity Plus: MyoF Assay for Actin alpha 1 (ACTA1) Biomarker Activity (AID 2284244); details: primary human lung fibroblasts
Summary of the method: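 alpha-SMA levels read by ELISA against DMSO baseline, 24 h post-dose, in primary human lung fibroblasts. Parallel cultures stained with 0.1% SRB after 10% TCA fixation (560 nm) to flag overt cytotoxicity.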

[8] = read-out: Interleukin 2 (IL2), IL2 (gene 3558); assay: BSK_BT_xIL2: BioMAP Diversity Plus: BT Assay for Interleukin 2 (IL2) Biomarker Activity (AID 2284245); details: primary human B cells with PBMC
Summary of the method: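 Secreted IL-2 was read by Luminex xMAP from B cells co-cultured with PBMC (human primary) 24 h post-dosing; activity was analysed as gain of signal relative to DMSO vehicle.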

[9] = read-out: Basic fibroblast growth factor (bFGF), FGF2 (gene 2247); assay: BSK_MyoF_bFGF: BioMAP Diversity Plus: MyoF Assay for Basic fibroblast growth factor (bFGF) Biomarker Activity (AID 2284246); details: primary human lung fibroblasts
Summary of the method: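 bFGF was measured by ELISA in primary human lung fibroblasts 24 h after chemical addition. Signal was analysed as positive-direction change relative to DMSO baseline.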

[10] = read-out: Collagen IV, COL4A1 (gene 1282); assay: BSK_MyoF_CollagenIV: BioMAP Diversity Plus: MyoF Assay for Collagen IV Biomarker Activity (AID 2284247); details: primary human lung fibroblasts
Summary of the method: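 Collagen IV quantified by ELISA in human lung fibroblast cultures 24 h after chemical treatment, with DMSO as baseline. Parallel SRB staining (0.1% SRB after TCA fixation, 560 nm) flags overt cytotoxicity.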

[11] = read-out: Monokine induced gamma interferon (MIG), CXCL9 (gene 4283); assay: BSK_KF3CT_MIG: BioMAP Diversity Plus: KF3CT Assay for Monokine induced gamma interferon (MIG) Biomarker Activity (AID 2284248); details: primary human keratinocytes with fibroblasts
Summary of the method: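 Parallel cultures were stained with SRB (560 nm) to check cytotoxicity. MIG was quantified by ELISA in a primary human skin keratinocyte/fibroblast co-culture 24 h post-dosing, with gain of signal fitted relative to DMSO.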

[12] = read-out: Vascular cell adhesion molecule 1 (VCAM1), VCAM1 (gene 7412); assay: BSK_BF4T_VCAM1: BioMAP Diversity Plus: BF4T Assay for Vascular cell adhesion molecule 1 (VCAM1) Biomarker Activity (AID 2284249); details: primary human bronchial epithelial cells with fibroblasts
Summary of the method: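 Cell-surface VCAM-1 quantified by ELISA after 24 h chemical exposure of human bronchial epithelial/dermal fibroblast co-cultures, with SRB staining in parallel wells for cytotoxicity; DMSO baseline, positive-direction fitting.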

[13] = read-out: Collagen I, COL1A1 (gene 1277); assay: BSK_hDFCGF_CollagenI: BioMAP Diversity Plus: hDFCGF Assay for Collagen I Biomarker Activity (AID 2284250); details: primary human foreskin fibroblasts
Summary of the method: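 Collagen I quantified by ELISA 24 h after chemical dosing of human dermal fibroblast primary cells, with parallel SRB staining (0.1%, TCA-fixed, 560 nm) for overt cytotoxicity.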

[14] = read-out: Plasminogen activator inhibitor-1 (PAI1), SERPINE1 (gene 5054); assay: BSK_KF3CT_PAI1: BioMAP Diversity Plus: KF3CT Assay for Plasminogen activator inhibitor-1 (PAI1) Biomarker Activity (AID 2284252); details: primary human keratinocytes with fibroblasts
Summary of the method: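 PAI-1 levels quantified by ELISA after 24 h compound exposure of primary human skin keratinocytes co-cultured with fibroblasts. Activity is the gain relative to DMSO; cytotoxicity tracked in parallel cultures via SRB staining.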

[15] = read-out: Monocyte Chemoattractant Protein-1 (MCP1), CCL2 (gene 6347); assay: BSK_IMphg_MCP1: BioMAP Diversity Plus: IMphg Assay for Monocyte Chemoattractant Protein-1 (MCP1) Biomarker Activity (AID 2284253); details: primary human endothelial cells with macrophages
Summary of the method: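 ELISA readout of MCP-1 at 24 hours in IMphg co-cultures of venular endothelial cells and macrophages, normalised to DMSO; parallel cultures stained with sulforhodamine B for overt cytotoxicity.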

[16] = read-out: Interferon-inducible T-cell alpha chemoattractant (ITAC), CXCL11 (gene 6373); assay: BSK_hDFCGF_ITAC: BioMAP Diversity Plus: hDFCGF Assay for Interferon-inducible T-cell alpha chemoattractant (ITAC) Biomarker Activity (AID 2284251); details: primary human foreskin fibroblasts
Summary of the method: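 I-TAC levels were read by ELISA on human dermal foreskin fibroblast primary cultures 24 h after dosing, analysed against DMSO in the positive direction. Cytotoxicity was assessed alongside by sulforhodamine B total-protein staining.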

[17] = read-out: Collagen III, COL3A1 (gene 1281); assay: BSK_MyoF_CollagenIII: BioMAP Diversity Plus: MyoF Assay for Collagen III Biomarker Activity (AID 2284239); details: primary human lung fibroblasts
Summary of the method: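 Collagen III biomarker quantified by ELISA in human lung fibroblast cultures 24 h after dosing. Activity fitted in the positive direction against DMSO as baseline.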

[18] = CCTE_Mundy_HCI_hNP1_Casp3_7: CCTE's Caspase-Glo 3/7 Assay in human neuroprogenitor cells for Apoptosis, Mundy Lab (AID 2284240)
Summary of the method: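 Apoptosis is scored by activated caspase-3/7 luminescence in WA09-derived neural progenitor cells, measured 26.5 h after chemical dosing. Values represent gain of signal relative to DMSO vehicle.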

[19] = CCTE_Mundy_HCI_hNP1_CellTiter: CCTE's Cell Titer-Glo 2 Assay in human neuroprogenitor cells for Viability, Mundy Lab (AID 2284241; active = hit-call score of the fitted dose curve at least 0.9, where 1 is the maximum)
Summary of the method: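 Human neural progenitor cells (hNP1, WA09-derived) were plated on poly-L-ornithine/laminin and grown 40 to 44 hours at 37 °C, 5% CO2 before chemical addition. Twenty-four hours later, ATP was measured by CellTiter-Glo luminescence; loss of signal versus DMSO indicates reduced viability.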

Measured: AC50

Sequence of Tumor necrosis factor (Homo sapiens) (P01375 whole entry, looked up): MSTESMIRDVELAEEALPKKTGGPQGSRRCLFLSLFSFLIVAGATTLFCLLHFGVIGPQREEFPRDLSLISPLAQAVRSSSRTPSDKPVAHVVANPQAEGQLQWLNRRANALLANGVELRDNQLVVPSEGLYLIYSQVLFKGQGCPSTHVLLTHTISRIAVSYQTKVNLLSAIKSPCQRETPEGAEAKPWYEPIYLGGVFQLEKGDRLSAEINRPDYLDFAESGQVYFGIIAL

O=C(O)C(F)(F)C(F)(F)C(F)(F)C(=O)O
inactive: [1] | [2] | [3] | [4] | [5] | [6] | [7] | [8] | [9] | [10] | [11] | [12] | [13] | [14] | [15]

FC(F)(F)C(F)(F)C(F)(F)CC1CO1 (stereo not given)
inactive: [1] | [2] | [3] | [4] | [5] | [6] | [7] | [8] | [9] | [10] | [11] | [12] | [13] | [14] | [15]

CCN(CC)c1ccc(C=O)cc1
inactive: [1] | [2] | [3] | [4] | [5] | [6] | [7] | [8] | [9] | [10]

FC(F)(F)C(F)(F)C(F)(F)C(F)(F)C(F)(F)C(F)(F)C(F)(F)CCI
inactive: [1] | [2] | [3] | [4] | [5] | [6] | [7] | [8] | [9] | [10] | [11] | [12] | [13] | [16] | [14] | [15]
active: [16] 3.33 µM

CCN(CC)c1ccc(C=O)c(O)c1
inactive: [1] | [2] | [3] | [4] | [5] | [17] | [6] | [7] | [8] | [9] | [10]

CCOC(C=C(C)CCC=C(C)C)OCC
active: [4] 27 µM | [5] 30 µM | [7] 7.77 µM | [9] 30.7 µM
inactive: [1] | [2] | [3] | [6] | [8] | [10]

CCN(CC)c1ccc(N=Nc2ccccc2)cc1
active: [1] 30.3 µM | [2] 20 µM | [3] 31 µM | [4] 20 µM | [5] 20 µM | [6] 31 µM | [7] 23.8 µM | [8] 32.6 µM | [10] 9.37 µM
inactive: [9]

Brc1nc2ccccc2s1
active: [2] 0.338 µM | [8] 0.431 µM
inactive: [1] | [3] | [4] | [5] | [6] | [7] | [9] | [10]

C[C@]12CC[C@H]3C(=CCc4cc(O)ccc43)[C@@H]1CCC2=O
active: [1] 26.1 µM | [6] 20 µM
inactive: [2] | [3] | [4] | [5] | [17] | [7] | [8] | [9] | [10]

CC(C)CCCC(C)CCO (stereo not given)
inactive: [1] | [2] | [3] | [6] | [8] | [9] | [10]
active: [4] 29.9 µM | [5] 31.6 µM | [7] 30.9 µM

O=C(O)CCC(F)(F)C(F)(F)C(F)(F)F
inactive: [1] | [2] | [3] | [4] | [5] | [17] | [18] | [19] | [6] | [7] | [8] | [9] | [10] | [11] | [12] | [13] | [14] | [15]

O=C(Cl)C(F)(F)C(F)(F)C(F)(F)C(F)(F)C(F)(F)C(F)(F)F
inactive: [1] | [2] | [3] | [4] | [5] | [17] | [6] | [7] | [8] | [9] | [10] | [11] | [12] | [13] | [14] | [15]

Cc1cc(O)c(C(C)(C)C)cc1C(C)(C)C
active: [1] 26.1 µM | [2] 17.2 µM | [3] 33.3 µM | [4] 3.83 µM | [5] 4.19 µM | [17] 5.41 µM | [6] 27.3 µM | [7] 3.74 µM | [8] 31.2 µM | [9] 5.37 µM | [10] 4.74 µM

O=C(Cl)C(F)(F)C(F)(F)C(F)(F)C(F)(F)C(F)(F)C(F)(F)C(F)(F)F
active: [15] 52.9 µM
inactive: [1] | [2] | [3] | [4] | [5] | [6] | [7] | [8] | [9] | [10] | [11] | [12] | [13] | [14] | [15]

O=C=Nc1cccc2c(N=C=O)cccc12
inactive: [1] | [2] | [3] | [4] | [5] | [6] | [7] | [8] | [9] | [10]
